MCF10A rereplic – induces DNA re-replication in MCF 10a normal breast cells; 350,000 compounds, 2.9% hits; MCF 10A DNA re-replication, Hoechst nuclear intensity, 48 h; Potency, µM (highest dose often 46.1 µM), for the others: at the highest dose activity, positive = re-replication, actives largely listed as activators; also: % of control where 0% means no effect; nearly all actives have a fitted effect of over 50% in size
VP16 counter – Gal4-VP16 reporter inhibition counter-screen. Drosophila S2 Gal4-VP16 UAS-luciferase, luminescence, 20 h. Potency, µM (top dose mostly 53.6 µM), for inactives: at the highest dose activity, negative = inhibition, usual class: inhibitors. 310,000 compounds, 3.5% hits;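 also: Gal4-VP16 expression switched on by copper sulfate through the metallothionein promoter; % is scaled to controls: 0 for no effect and ±100 for the full control effect; nearly all actives have a fitted effect of over 50% in size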
RORgamma inh – blocks mouse ROR gamma transcriptional activity. Drosophila S2 Gal4-RORgamma UAS-luciferase reporter, 20 h. Potency, µM (doses to about 53.6 µM), without a hit: top-dose activity change, negative = inhibition, most hits filed as inhibitors. 310,000 compounds, 5.4% hits; also: % is scaled to controls: 0 for no effect and ±100 for the full control effect; nearly all actives have a fitted effect of over 60% in size
Target sequence (P51450 whole entry, looked up, the tested form may be a part): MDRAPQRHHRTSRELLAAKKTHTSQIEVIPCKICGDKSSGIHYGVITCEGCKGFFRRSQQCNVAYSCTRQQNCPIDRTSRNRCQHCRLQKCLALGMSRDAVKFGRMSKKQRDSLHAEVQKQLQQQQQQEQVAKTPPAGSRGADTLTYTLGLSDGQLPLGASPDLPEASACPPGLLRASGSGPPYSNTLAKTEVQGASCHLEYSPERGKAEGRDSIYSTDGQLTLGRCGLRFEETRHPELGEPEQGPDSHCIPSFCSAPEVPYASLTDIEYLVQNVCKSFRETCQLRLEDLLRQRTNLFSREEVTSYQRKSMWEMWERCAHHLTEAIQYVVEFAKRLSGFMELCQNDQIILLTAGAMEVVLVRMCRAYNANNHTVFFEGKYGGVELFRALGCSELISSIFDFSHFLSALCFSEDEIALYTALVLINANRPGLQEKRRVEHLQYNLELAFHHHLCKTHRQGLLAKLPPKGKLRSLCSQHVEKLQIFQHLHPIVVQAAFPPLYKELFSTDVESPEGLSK
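In this cell-based reporter format, copper sulfate (700 uM final) drives Gal4–ROR gamma fusion expression from a metallothionein promoter in Drosophila Schneider cells; compounds preincubated 1 hr, reporter read after 20 hr at ambient temperature.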
SW480 rereplic – inducers of DNA re-replication in SW480 colon cancer cells; AID 624297; SW480 DNA re-replication, Hoechst DNA content imaging, 48 h; Potency, µM (series often up to 46.1 µM), for inactives: at the top dose re-replication activation, actives largely listed as activators; 340,000 compounds, 1.8% hits; also: % of control where 0% means no effect; nearly all actives have a fitted effect of over 55% in size
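DNA re-replication was detected as more nuclei of elevated Hoechst intensity after 48 hr exposure to compound (23 nL pinned per well of 250 cells).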
ELG1 repair inh – ELG1-dependent DNA repair inhibition; HEK293T ELG1-luciferase reporter, luminescence, 16 h; DNA damage induced by 5-fluorouridine; Potency, µM (series often up to 46.1 µM), without a hit: at the highest dose activity change, negative = inhibition, most hits filed as inhibitors; 330,000 compounds, 2.3% hits; also: % is scaled to controls: 0 for no effect and ±100 for the full control effect; nearly all actives have a fitted effect of over 55% in size
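Luminescence from the luciferase reporter, measured 30 min after ONE-Glo reagent at room temperature, was the read-out. Beforehand, 2,000 cells per well were exposed for 16 hr at 37 °C to 5-fluorouridine together with compound or vehicle.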
The depositor's hits bear a star; ? = inconclusive; nt = no result given; [ ] = dose if it differs, or a comment. Most compounds without a hit are left out; they make up all but 10% or so of the library. Calls follow the shape of the dose curve; as a rule, active = well fitted curve in the direction sought with a large enough effect; inconclusive = small, poorly fitted or top-dose-only effect, or another doubt; inactive = no such curve, though single readings can be large; an effect the other way counts as inactive or inconclusive. Potency is read from the fitted curve at half-maximal effect.

SMILES	MCF10A rereplic	VP16 counter	RORgamma inh	SW480 rereplic	ELG1 repair inh
CCn1cc(CN2CCN(CCc3ccccc3)C(CCO)C2)c(C)n1 (configuration not stated)	3%	-6%	-11%	-3%	2%
O=C(c1cnn(C(=O)CN2CCCC2=O)c1)c1ccccc1O	-3%	nt	nt	-1%	-16%
O=C(c1ccc(F)cc1)N1CCN(c2ccc(N3CCOCC3)nn2)CC1	?	1%	3%	-13%	3%
CCN=C1SC(C(=O)Nc2cccc(Br)c2)CC(=O)N1CC (configuration not stated)	4%	-9%	24%	5%	?
O=C1CCCCC1(O)Cc1ccc2c(c1)OCO2 (configuration not stated)	-38%	nt	nt	0%	nt
C=CCc1c(C)nc(C)nc1N/N=C/c1ccc(F)cc1	-2%	?	?	-5%	-13%
O=C(CSc1nnc(-c2ccc(O)cc2)o1)N1CCOCC1	-9%	4%	4%	-4%[9.22 µM]	?
CCOc1cccc(-c2cc(C(=O)N/N=C/c3ccc(OC)c(CN4CCOCC4)c3)c3ccccc3n2)c1	?	?	16µM*	11%	23µM*
Clc1cccc(/C=N/Nc2nc(Cl)nc3ccccc23)c1	16%	-2%	2µM*	?	?
C[C@H](CO)N1C[C@H](C)[C@@H](CN(C)S(=O)(=O)c2ccccc2)Oc2ccc(NS(=O)(=O)c3ccccc3)cc2C1=O	3%	nt	nt	2%	23µM*
O=C1OC(/C(=C\Nc2ccccc2)[N+](=O)[O-])c2ccccc21 (configuration not stated)	-1%	-12%	-44%	-1%	6%
O=C(CCc1nc2ccccc2c(=O)[nH]1)Nc1nnc(SCc2ccc(F)cc2)s1	0%	nt	nt	-5%	0%
CCc1nnc(NC(=O)CCC(=O)NC2CCCCCCC2)s1	0%	-1%	2%	19%	15%
Oc1ccccc1Nc1nc(-c2ccccc2O)nc2ccccc12	4%	-7%	0%	-2%	12%
COc1cc2ccc(=O)oc2cc1OCC(O)C(C)(C)O (configuration not stated)	3%	-4%	-1%	-1%	14%
O=C(NC(=S)Nc1cc(Cl)ccc1N1CCOCC1)c1ccc(-c2cccc(Cl)c2)o1	26%	-3%	-18%	-6%	13%
CC(=O)N1CC(=O)N=C1SCC(=O)Nc1nc(-c2ccccc2)c(-c2ccccc2)s1	21µM*	7.9µM*	7.1µM*	2%	-13%
COc1ccc(-c2ccnc3nc(Sc4ncc(C(F)(F)F)cc4Cl)nn23)cc1	-2%	-7%	1%	6%	-3%
CN1CCc2c(sc(NC(=O)c3cc(Cl)sc3Cl)c2C(N)=O)C1	23µM*	-16%	25%	?	10%
COc1ccc(NC(=O)c2sc3nc(-c4cccnc4)ccc3c2N)cc1	?	1%	1%	15µM*	7%
O=C(O)C1Nc2c(O)cc(Cl)c([N+](=O)[O-])c2C2C=CCC12 (configuration not stated)	-3%	-8%	10µM*	-7%	4%
O=C(Nc1ccc(Cl)cc1)c1cc2c(cc1O)[nH]c1ccccc12	4.6µM*	18µM*	-35%	2%	?
COCc1cc(=O)n2[nH]cc(-c3ccsc3)c2n1	?	?	16µM*	0%	-30%
CCc1noc(C)c1C(=O)OC(C)C(=O)c1c(C)[nH]c2ccccc12 (configuration not stated)	-1%	nt	nt	-6%	1%
Cc1ccc(O)c(-c2cc(-c3ccccc3C)[nH]n2)c1	?	11µM*	11µM*	?	?
SMILES	MCF10A rereplic	VP16 counter	RORgamma inh	SW480 rereplic	ELG1 repair inh
CC(=O)OCC(NC(=O)C(CCCCNC(=O)OCc1ccccc1)NC(=O)OC(C)(C)C)C1OC(n2ccc(=O)[nH]c2=O)C(OC(C)=O)C1OC(C)=O (configuration not stated)	nt	-5%	15%	nt	nt
COc1ccc(N(CC(=O)N/N=C(\C)CCc2ccccc2)S(=O)(=O)c2ccc(C)cc2)cc1	0%	-4%	-3%	4%	?
CC(=O)c1ccc(N(C)C)cc1	-2%	15%	6%	-7%	15%
Clc1cccc(Cl)c1/C=N/Nc1c(Cl)cncc1Cl	2.6µM*	7%	?	8.2µM*	?
CCOC(=O)CC(C(=O)OCC)C1CCCCC1=O (configuration not stated)	nt	-6%	-11%	nt	nt
O=C(NC1CCCCC1)C(c1ccncc1)N(Cc1ccc2c(c1)OCO2)C(=O)c1cnsn1 (configuration not stated)	-6%	-2%	22%	?	-9%
O=C(NC(=S)Nc1cccc([N+](=O)[O-])c1)C1CCCCC1	0%	?	10µM*	20%	15%
CC(C)C1COC(c2cccc3ccccc23)=N1 (configuration not stated)	-7%	?	20µM*	?	?
CCN(CC)C(=O)[C@H]1CC(CC(=O)NCCN2CCOCC2)C(=O)N2CCc3c([nH]c4ccc(OC)cc34)[C@]12C (some centres not stated)	2%	nt	nt	1%	?
COc1ccccc1-c1cn[nH]c1-c1ccc(OCc2ccc(F)cc2)cc1O	?	?	7.9µM*	13%	?
CCc1c(C(=O)N/N=C/c2cccs2)nnn1-c1nonc1N	-4%	?	13µM*	-1%	18%
CCOc1cc(C(=O)Nc2cc(C)on2)cc(OCC)c1OCC	22%	1%	2.2µM*	-20%	21µM*
CCOc1ccc(NC(=S)NN2C(C)CCCC2C)cc1 (configuration not stated)	11%	8.9µM*	2.2µM*	-1%	-1%
COc1ccc(C(=O)Cc2cc3ccccc3oc2=O)cc1	14%	-26%	27%	12%	?
CCOc1c(Br)cc(CNC2CCCCCCC2)cc1OC	10µM*	2%	?	?	-19%
C=CCn1c(CSCc2ccccc2)nnc1SCC(=O)N1CCN(c2ccccc2)CC1	-43%	?	28µM*	-79%	?
Cc1c(O)c(O)cc2c1oc1c3ccccc3oc(=O)c21	nt	?	7.1µM*	nt	nt
Cc1ccc(NC(=O)C(OC(=O)c2ccc(F)cc2)c2ccccc2)cc1Cl (configuration not stated)	0%	-17%	42%	2%	13%
COc1ccc(-n2c(-c3ccc(Br)cc3)c[n+]3c2SC(C)C3)cc1 (configuration not stated)	-1%	-14%	-12%	4%	5.8µM*
CCOC(=O)C(=O)Cc1nc(OCc2ccccc2)cc(OCc2ccccc2)n1	?	nt	nt	15%	nt

Screening results from PubChem.
